The term inhibition denotes the change of the read-out against control, counted positive when it falls.

The structures appear in SMILES notation. “And” between values parts separate entries of the source, which are not always exact repeats. Equal values may be shown once. Out of some 4,300 compounds screened, about 3,000 (70%) were called active.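 How the source made its calls: active means inhibition above a per-plate cutoff, the mean inhibition of sample wells plus 3 SD (cut at about 35% in these data); inactive means the rest.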 So high a share suggests a set chosen from earlier hits. Not all results are given here. Some structures have more than one record in an assay (separate samples or runs), and their calls can disagree.

This experiment in a line: small molecules binding CAG repeat RNA – biochemical, fluorescence, confirmation (AID 652065).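 Further: loss of TO-PRO-1 fluorescence as compound displaces dye from 1x1 AA loop RNA; 0% = DMSO only wells and 100% = 100 µM mitoxantrone.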 To be noted: r(CAG) RNA repeat, TO-PRO-1 dye displacement fluorescence; at 3 µM; stronger effect = higher value.
With `O=C(O)c1ccc2c(c1)C(=O)N(c1ccc(/C=C/C(=O)c3ccccc3)cc1)C2=O`, the inhibition is 65.3% (active).
Next, `O=C(Nc1ccc(S(=O)(=O)Nc2nccs2)cc1)c1cccc(S(=O)(=O)N2CCOCC2)c1`: 20.8% (inactive).
Next, `CCOC(=O)c1ccccc1N1C(=O)C2Sc3[nH]c(=O)sc3C(/C=C/c3ccccc3)C2C1=O` (stereo not drawn): 46.1% (active); `COc1ccc(OC)c(NC(=O)CSc2nc(-c3ccccc3)cc(=O)[nH]2)c1`: 24.5% (inactive); `Cc1nnc(SC(C(=O)Nc2cc(Cl)cc(Cl)c2)c2ccccc2)[nH]c1=O` (stereo not drawn): 64.1% (active).
With `Cc1ccc(Cn2c(SCC(=O)N/N=C/c3ccccc3OCC(=O)O)nc3ccccc32)cc1` the figure was 65.5% (active).
As for `Cc1cc(N2C(=O)C(O)=C(C(=O)c3ccc(C)o3)C2c2ccc(OCc3ccccc3)cc2)no1` (stereo not drawn), the inhibition was 64.8% (active).
For `N#Cc1c(-c2ccccc2)nc(SCc2ccc([N+](=O)[O-])cc2)[nH]c1=O`, the inhibition was 58.7% (active).
With `CC(Oc1ccc2c(-c3ccccc3)cc(=O)oc2c1)C(=O)NC(Cc1c[nH]c2ccccc12)C(=O)O` (stereo not drawn) the figure was 62.4% (active); with `CC(C(=O)Nc1ccc(O)c(C(=O)O)c1)N1C(=O)/C(=C/c2cccs2)SC1=S` (stereo not drawn), 75.9% (active).
With `Cc1ccc(Nc2nc(-c3ccc(O)cc3O)cs2)nc1` the figure was 23.4% (inactive).
With `O=C(Nc1cccc(F)c1)c1cc(-c2ccco2)nc2ccccc12` the figure was 4.09% (inactive).
Turning to `CC1(C(=O)NS(=O)(=O)c2ccc(C#N)cc2)CCN1C(=O)c1ccc(C2CCCCC2)cc1` (stereo not drawn), the inhibition was 51.7% (active).
Next, `COc1cc(/C=C2/C(=O)NN(c3cccc(Cl)c3)C2=O)cc(Br)c1O`: 24.5% (inactive).
For the compound `CCOc1cc(C(=O)Nc2ccc(S(=O)(=O)Nc3cnc4ccccc4n3)cc2)cc(OCC)c1OCC`, the inhibition was 66.4% (active).
Next, `CC1(C(=O)NS(=O)(=O)Cc2cccc(Cl)c2)CCN1C(=O)Cc1ccc(Cl)cc1Cl` (stereo not drawn): 78.9% (active).
Next, `Cc1ccc(-n2ncc3c(Nc4cccc(C(=O)O)c4)ncnc32)cc1`: 23.1% (inactive); `Cc1sc2nc(SCC(=O)c3ccc(O)c(O)c3)n(Cc3ccco3)c(=O)c2c1C`: 64.2% (active).
With `CC1CCCCN1S(=O)(=O)c1ccc(C(=O)Nc2nnc(-c3cccs3)o2)cc1` (stereo not drawn) the figure was 40.6% (active); with `O=C(Nc1ccccc1)Nc1nc2ccccc2s1`, 13.2% (inactive); with `CCN(CC)C(=O)CSC(Nc1cccc(F)c1)=C(C#N)C#N`, 38.4% (active).
Turning to `O=C(O)c1[nH]c2ccccc2c1C(c1cccc(O)c1)c1c(C(=O)O)[nH]c2ccccc12`, the inhibition was 38.5% (active).
Next, `O=C(COc1ccccc1Cl)Nc1ccc(C(=O)c2ccc(C(=O)O)cc2)cc1`: 27.3% (inactive); `COc1ccc(COC(=O)NC(C(=O)O)c2ccccc2)cc1` (stereo not drawn): 2.31% (inactive).
`COc1cc(OC)c(S(=O)(=O)Nc2ccccc2C(=O)O)cc1S(=O)(=O)Nc1ccccc1C(=O)O`: the inhibition is 39.9% (active).
On to `Cc1cc(C(=O)N/N=C/c2ccc(O)c([N+](=O)[O-])c2)c(C)n1-c1ccc(F)cc1`, for which the inhibition is 42.6% (active).
With `CCOc1cc(/C=C(\C#N)c2nc(-c3cccs3)c(NC(C)=O)s2)ccc1O` the figure was 40.4% (active); with `CC(=N\NC(=O)c1cc(Br)ccc1O)/C(=N/O)C(=O)Nc1ccccc1`, 12.1% (inactive).
With `CCCc1ccc(OCC(=O)NNC(=S)NC(=O)c2ccco2)cc1` the figure was 56.7% (active); with `Cc1ccc(-c2nn(-c3ccccc3)cc2/C=C2\SC(=S)N(CCCCCC(=O)O)C2=O)o1`, 56% (active).
With `CCOc1cc(C)ccc1OCc1nnc(SCC(=O)Nc2cccc(C(=O)O)c2)n1-c1ccccc1` the figure was 41.2% (active).
For `COc1ccc(Cc2nnc(SCC(=O)Nc3ccc(C)c(Cl)c3)[nH]c2=O)cc1`, the inhibition was 62.5% (active).
Next, `O=c1ccc2c(-c3ccccc3S(=O)(=O)O)c3ccc(O)c(O)c3oc-2c1O`: 91.4% (active).
Next, `CC1(C(=O)NS(=O)(=O)c2ccccc2)CCN1C(=O)Cc1ccc(-c2ccccc2)cc1` (stereo not drawn): 34.1% (inactive); `Cc1ccc(/C=C/C(=O)Nc2ccc([N+](=O)[O-])c(NC(=O)/C=C/c3ccc(C)o3)c2)o1`: 47.7% (active).
Next, `Cc1cc(/C=C2/C(=N)N3C(=NC2=O)SN=C3S(C)(=O)=O)c(C)n1-c1ccccc1`: 81.7% (active); `Cc1cc(F)ccc1S(=O)(=O)Nc1ncnc2scc(-c3ccc(F)cc3)c12`: 70.8% (active).
Consider `CCc1nnc(NS(=O)(=O)c2ccc(N=Cc3c(C)[nH]n(-c4ccc(C)cc4)c3=O)cc2)s1`, for which the inhibition was 69.2% (active).
With `COc1ccc(C(=O)Nc2cccc(/C=C(/CCC(=O)O)c3nc4ccccc4s3)c2)cc1` the figure was 72.8% (active); with `Cc1ccccc1S(=O)(=O)N1[C@@H](c2cccc(Cl)c2)C(C(=O)O)=CC[C@H]1c1ccc(Cl)cc1`, 83.1% (active).
With `Cc1cc(C)cc(Oc2c(C(F)(F)F)oc3cc(OCC(=O)O)ccc3c2=O)c1` the figure was 27.1% (inactive); with `NC(c1ccccc1)c1csc(NC(=O)Nc2cccc(C(F)(F)F)c2)n1` (stereo not drawn), 59.1% (active); with `Cc1ccc(NC(=O)CSc2nc(CSc3ccc(C)cc3)cc(=O)[nH]2)cc1`, 53.5% (active).
With `NS(=O)(=O)c1ccc(N=Nc2c(O)[nH]c3ccc(Br)cc23)cc1` the figure was 18.8% (inactive); with `Cc1ccc(C(C)C)c(OCCSc2nc3ccccc3n2CC(=O)O)c1`, 50.3% (active).
Turning to `CCC(C)Cn1c(O)cc2nn(-c3nc4ccccc4s3)c(=O)c-2c1C` (stereo not drawn), the inhibition is 63.4% (active).
Next, `Cc1sc(NC(=O)c2ccc3ncsc3c2)c(C(N)=O)c1C`: 18.1% (inactive); `O=C(NNc1c2ccccc2nc2ccccc12)c1cc2ccccc2cc1O`: 45.6% (active).
With `CCCOc1ccc(Cn2c(O)cc(=O)[nH]c2=O)cc1` the figure was 18.4% (inactive); with `CCN1C(=O)/C(=C2/Sc3ccccc3N2CCCS(=O)(=O)O)SC1=S`, 29.9% (inactive) and 46.4% (active); with `O=C(CCc1ccccc1Cl)Nc1ccc(S(=O)(=O)Nc2nccs2)cc1`, 39.1% (active).
With `CCn1cc(C(=O)NCC2COc3ccccc3O2)c2cc(OC)c(OC)cc2c1=O` (stereo not drawn) the figure was 3.06% (inactive); with `COc1ccc(S(=O)(=O)NC(=O)C2(C)CCN2C(=O)c2ccccc2CCc2ccccc2)cc1` (stereo not drawn), 34% (inactive).
